# Laboratory results as given in PubChem BioAssay (EPA / NIEHS).
# Results filed as inconclusive are left out. Active and inactive are the calls of the source. How the source made its calls, unless noted: active means hit-call score of the fitted dose curve at least 0.9, where 1 is the maximum; inactive means score below 0.9.
# Assays:
# [1] = CCTE_Harrill_HTTr_Apoptosis_MCF7: CCTE's 6-hour Apoptosis Assessment for the High-Throughput Transcriptomics (HTTr) Platform, in MCF-7 cells cultured in DMEM + 10% fetal bovine serum, Harrill Lab (AID 2284011)
# How it was run: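 High-content imaging of CellEvent Caspase 3/7 Green signal follows a six-hour exposure, with eight concentrations per chemical. MCF-7 cells grown in DMEM plus 10% fetal bovine serum; activity fitted in both directions against DMSO.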
# [2] = CCTE_Harrill_HTTr_CellCount_MCF7: CCTE's Cell Proliferation Assessment for the High-Throughput Transcriptomics (HTTr) Platform, Harrill Lab (AID 2284012; active means hit-call score of the fitted dose curve at least 0.9, where 1 is the maximum;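 further: cells exposed to compound for six hours; intended direction is loss of nuclei count meaning fewer cells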)
# How it was run: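 Cell count served as viability reporter: loss of Hoechst-stained nuclei, counted by high content imaging, marks decreased growth or survival. Exposure was 6 h in MCF-7 cells across eight concentrations, with DMSO as baseline.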
# [3] = CCTE_Shafer_MEA_acute_burst_number: CCTE's Neural Acute Assay for Single-Electrode Bursts, Shafer Lab (AID 2284013)
# How it was run: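 Primary rat cortical neurons on 16-electrode MEA wells, DIV 13 or 15, exposed to compound (0.03-40 uM; ≥3 wells); 40-min recordings at 37 C before and after treatment. Burst count expressed as percent change from baseline, DMSO as negative control.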
# [4] = CCTE_Shafer_MEA_acute_burst_duration_mean: CCTE's Neural Acute Assay for Mean Burst Duration, Shafer Lab (AID 2284014);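 further: hits are decreases in mean burst duration relative to DMSO controls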
# How it was run: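 Mean burst duration was compared between a 40 min baseline and a 40 min recording in the presence of compound (0.03-40 uM, 37 C), giving percent change per well. Cultures were rat cortical neurons at DIV 13 or 15; wells needed ≥10 active electrodes.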
# [5] = CCTE_Shafer_MEA_acute_per_burst_spike_number_mean: CCTE's Neural Acute Assay for Average Number of Spikes Per Burst, Shafer Lab (AID 2284015);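 further: hits are decreases in mean spikes per burst versus baseline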
# How it was run: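 We recorded spontaneous network firing of rat cortical neurons for 40 min before and 40 min during exposure to compound at 0.03-40 uM, at 37 C. Spikes were detected adaptively at 8x rms noise, and the change in average spikes per burst was fitted against DMSO.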
# [6] = CCTE_Shafer_MEA_acute_interburst_interval_mean: CCTE's Neural Acute Assay for Mean Interburst Interval, Shafer Lab (AID 2284016);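 further: percent change of mean interburst interval versus each well's own pre-dose baseline; curves fitted for decrease in interburst interval relative to DMSO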
# How it was run: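 MEA recording of spontaneous network bursting in primary rat cortical cultures; mean interburst interval was compared before and after a 40-min compound exposure (0.03-40 uM) and expressed as percent change, relative to DMSO.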
# [7] = CCTE_Shafer_MEA_acute_burst_percentage_mean: CCTE's Neural Acute Assay for Percentage of Spikes in a Burst, Shafer Lab (AID 2284017);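 on AC50: curve fitted for loss of signal so potency reflects decreased burst percentage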
# How it was run: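 Compounds were tested at 0.03-40 uM on primary rat cortical neuron networks grown over microelectrodes, with at least three wells per compound. Spontaneous firing was recorded for 40 min before and 40 min after dosing, and the change in burst percentage was computed per well.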
# [8] = CCTE_Shafer_MEA_acute_burst_percentage_std: CCTE's Neural Acute Assay for Standard Deviation of Burst Percentage, Shafer Lab (AID 2284018);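 further: fitted in the negative direction so actives lower burst percentage SD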
# How it was run: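 Value is percent change from baseline in the across-electrode SD of spikes-in-bursts percentage, wells with >/= 10 active electrodes. Acute 40-min exposure to 0.03-40 uM on DIV 13 or 15 rat cortical cultures, recorded at 37 C after 40-min baseline.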
# [9] = CCTE_Shafer_MEA_acute_per_network_burst_spike_number_mean: CCTE's Neural Acute Assay for Average Number of Spikes in a Network Burst, Shafer Lab (AID 2284019);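 on AC50: curve fitted for loss of signal so actives reduce spikes per network burst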
# How it was run: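 Percent change from baseline in mean spikes per network burst, spikes detected at 8x rms noise. Each compound at 0.03-40 uM in at least three wells of rat cortical cultures, recorded 40 min before and 40 min during exposure.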
# [10] = CCTE_Shafer_MEA_acute_per_network_burst_spike_number_std: CCTE's Neural Acute Assay for Standard Deviation of Number of Spikes in a Network Burst, Shafer Lab (AID 2284020);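 further: fitted for decrease in spike-number SD versus DMSO so actives lower it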
# How it was run: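 Endpoint: percent change from 40 min baseline in standard deviation of spikes per network burst, after 40 min compound exposure (0.03-40 uM, 37 C). Cortical rat neurons on MEA at DIV 13 or 15; spikes detected at 8x rms noise, 300-5000 Hz band-pass.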
# [11] = CCTE_Shafer_MEA_acute_per_network_burst_electrodes_number_mean: CCTE's Neural Acute Assay for Mean Number of Electrodes in a Network Burst, Shafer Lab (AID 2284021);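 further: curves fitted for decreases only so hits reduce electrodes per burst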
# How it was run: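 Percent change from baseline was computed as mean electrode count per network burst, comparing 40 min recordings before and during compound (0.03-40 uM) exposure. Cultures were rat cortical neurons at DIV 13 or 15, recorded on MEAs at 37 C with an adaptive 8x rms threshold.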
# [12] = CCTE_Shafer_MEA_acute_network_burst_percentage: CCTE's Neural Acute Assay for Percentage of Network Bursts, Shafer Lab (AID 2284022);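 further: curves fitted for loss so actives lower network burst percentage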
# How it was run: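 Network burst percentage (spikes in network bursts divided by total spikes) recorded at 37 C over 40 min baseline and 40 min after compound, 0.03-40 uM, in rat cortical cultures at DIV 13 or 15. Analysed as percent change from baseline versus DMSO.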
# [13] = CCTE_Shafer_MEA_acute_cross_correlation_area: CCTE's Neural Acute Assay for Area of Cross Correlation, Shafer Lab (AID 2284024);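 further: area under pooled inter-electrode spike cross-correlation near zero lag as percent change from own baseline; curves fitted for loss of cross-correlation area so actives lower synchrony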;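 on outcome: rat primary cortical neuron networks on 48-well MEA at DIV 13 or 15 with 40 min exposure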
# How it was run: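 Percent change in well-wide cross-correlation area (window around zero lag) between 40 min baseline and 40 min post-compound recordings, 37 C; rat cortical cultures on MEA at DIV 13 or 15, dosed 0.03-40 uM, wells needing >/= 10 active electrodes.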
# [14] = CCTE_Shafer_MEA_acute_cross_correlation_HWHM: CCTE's Neural Acute Assay for Cross Correlation at Half Width at Half Maximum, Shafer Lab (AID 2284026);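 further: percent change per well from pre-dose baseline in spike cross-correlogram half width; hits are a decrease in cross-correlogram half width relative to DMSO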
# How it was run: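 Per-well percent change in cross-correlogram half width at half maximum, derived from 40-min recordings before and after compound (0.03-40 uM) at 37 C. Cultures were rat cortical neurons, DIV 13 or 15, with adaptive spike detection at 8x rms.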
# [15] = CCTE_Shafer_MEA_acute_synchrony_index: CCTE's Neural Acute Assay for Synchrony, Shafer Lab (AID 2284027);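 further: network synchrony index of spontaneous spiking in primary rat cortical neurons on MEAs; fitted for loss of signal so actives lower synchrony relative to DMSO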
# How it was run: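 Plates equilibrated 20 min at 37 C, baseline recorded 40 min, compound (0.03-40 uM) added, then 40 min more recorded. Cells: primary rat cortical neurons, DIV 13 or 15. Per-well synchrony index change analysed in negative direction against DMSO.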
# [16] = target: Estrogen receptor (Homo sapiens) (UniProt P03372); experiment: CCTE_Deisenroth_AIME_96WELL_LUC_Active: CCTE's 96-well Estrogen Receptor Transactivation Assay with AIME metabolic competence (ERTA luciferase; metabolism positive), Deisenroth Lab (AID 2284023; active means hit-call score of the fitted dose curve at least 0.9, where 1 is the maximum)
# How it was run: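 Metabolism-positive mode: induced rat hepatic S9 in alginate microspheres conditions test solutions (0.002 - 200 uM, 10 points) for 2 hours. VM7Luc4E2 ER luciferase reporter cells then exposed 24 h; positive-direction fit against 17beta-estradiol, n=4 typical.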
# [17] = target: Estrogen receptor (Homo sapiens) (UniProt P03372); experiment: CCTE_Deisenroth_AIME_96WELL_LUC_Inactive: CCTE's 96-well Estrogen Receptor Transactivation Assay without AIME metabolic competence (ERTA luciferase; metabolism negative), Deisenroth Lab (AID 2284025; active means hit-call score of the fitted dose curve at least 0.9, where 1 is the maximum)
# How it was run: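 Metabolism-negative arm: chemicals (0.002–200 uM, 10 points) incubated 2 h with alginate-water microspheres, then medium moved onto VM7Luc4E2 cells for 24 h luciferase read-out. Positive direction vs 17beta-estradiol; n≥4 experiments.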
# [18] = CCTE_Deisenroth_AIME_96WELL_CTox_Active: Cytotoxicity Assessment (CTOX) in CCTE's 96-well Estrogen Receptor Transactivation Assay with AIME metabolic competence (metabolism positive), Deisenroth Lab (AID 2284028; active means hit-call score of the fitted dose curve at least 0.9, where 1 is the maximum)
# How it was run: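 Cytotoxicity in VM7Luc4E2 breast cells after 24 h exposure to medium from a 2 h metabolic pre-incubation with induced rat hepatic S9 in alginate microspheres; fluorescent live-cell protease readout, 10-point series 0.002–200 uM, n=4.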
# [19] = CCTE_Deisenroth_AIME_96WELL_CTox_Inactive: Cytotoxicity Assessment (CTOX) in CCTE's 96-well Estrogen Receptor Transactivation Assay without AIME metabolic competence (metabolism negative), Deisenroth Lab (AID 2284029; active means hit-call score of the fitted dose curve at least 0.9, where 1 is the maximum)
# How it was run: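 Metabolism-negative mode: alginate-water lids without rat S9, 2 h pre-incubation of 10-point series (0.002 - 200 uM). Conditioned medium on VM7Luc4E2 cells 24 h; loss of fluorescent live-cell protease signal marks cytotoxicity.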
# Sequence of Estrogen receptor (Homo sapiens) (P03372 whole entry, looked up): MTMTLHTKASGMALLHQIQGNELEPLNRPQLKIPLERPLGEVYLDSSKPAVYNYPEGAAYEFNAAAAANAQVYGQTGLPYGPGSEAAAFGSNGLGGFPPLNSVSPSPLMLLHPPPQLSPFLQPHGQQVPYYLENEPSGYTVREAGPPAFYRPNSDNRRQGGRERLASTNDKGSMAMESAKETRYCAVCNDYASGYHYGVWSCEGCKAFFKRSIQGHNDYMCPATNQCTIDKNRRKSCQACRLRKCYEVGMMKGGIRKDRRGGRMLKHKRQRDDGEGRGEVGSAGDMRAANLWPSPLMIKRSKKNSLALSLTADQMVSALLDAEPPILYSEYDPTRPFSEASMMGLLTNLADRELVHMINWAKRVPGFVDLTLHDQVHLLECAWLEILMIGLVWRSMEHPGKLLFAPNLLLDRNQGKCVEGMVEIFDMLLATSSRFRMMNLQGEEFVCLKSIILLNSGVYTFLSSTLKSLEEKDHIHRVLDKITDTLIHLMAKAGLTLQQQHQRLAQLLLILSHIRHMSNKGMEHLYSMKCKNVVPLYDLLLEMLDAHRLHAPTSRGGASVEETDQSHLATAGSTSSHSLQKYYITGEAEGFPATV
smiles,measurement,setting,value
COC(=O)[C@H]1[C@H]2C[C@@H]3c4[nH]c5cc(OC)ccc5c4CCN3C[C@H]2C[C@@H](OC(=O)c2cc(OC)c(OC)c(OC)c2)[C@@H]1OC,outcome,[1],inactive
same,outcome,[2],inactive
same,AC50,[3],0.82 µM (active)
same,outcome,[4],inactive
same,AC50,[5],0.582 µM (active)
same,AC50,[6],4.18 µM (active)
same,AC50,[7],34.3 µM (active)
same,outcome,[8],inactive
same,AC50,[9],0.808 µM (active)
same,AC50,[10],20 µM (active)
same,outcome,[11],inactive
same,outcome,[12],inactive
same,outcome,[13],inactive
same,AC50,[14],20 µM (active)
same,AC50,[15],4.97 µM (active)
Cc1cn([C@H]2C=C[C@@H](CO)O2)c(=O)[nH]c1=O,outcome,[1],inactive
same,outcome,[2],inactive
O=C1c2c(O)cccc2Cc2cccc(O)c21,outcome,[1],inactive
same,outcome,[2],inactive
CC(C)NCC(O)c1ccc(O)c(O)c1 (centres undefined),outcome,[1],inactive
same,outcome,[2],inactive
same,outcome,[3],inactive
same,outcome,[4],inactive
same,outcome,[5],inactive
same,outcome,[6],inactive
same,outcome,[7],inactive
same,outcome,[8],inactive
same,outcome,[9],inactive
same,outcome,[10],inactive
same,outcome,[11],inactive
same,outcome,[12],inactive
same,outcome,[13],inactive
same,outcome,[14],inactive
same,outcome,[15],inactive
CC(=O)O,outcome,[1],inactive
same,outcome,[2],inactive
Oc1ccc(O)cc1,outcome,[1],inactive
same,outcome,[2],inactive
same,outcome,[3],inactive
same,outcome,[4],inactive
same,outcome,[5],inactive
same,AC50,[6],20 µM (active)
same,outcome,[7],inactive
same,outcome,[8],inactive
same,outcome,[9],inactive
same,outcome,[10],inactive
same,outcome,[11],inactive
same,outcome,[12],inactive
same,AC50,[16],50.2 µM (active)
same,outcome,[13],inactive
same,AC50,[17],71.8 µM (active)
same,outcome,[14],inactive
same,outcome,[15],inactive
same,outcome,[18],inactive
same,outcome,[19],inactive
Nc1nc(=S)c2[nH]cnc2[nH]1,outcome,[1],inactive
same,outcome,[2],inactive
same,outcome,[3],inactive
same,outcome,[4],inactive
same,AC50,[5],20 µM (active)
same,outcome,[6],inactive
same,AC50,[7],5.71 µM (active)
same,outcome,[8],inactive
same,AC50,[9],17.1 µM (active)
same,outcome,[10],inactive
same,outcome,[11],inactive
same,outcome,[12],inactive
same,outcome,[13],inactive
same,AC50,[14],32.2 µM (active)
same,AC50,[15],3.98 µM (active)
O=C1NC(=O)C(c2ccccc2)(c2ccccc2)N1,outcome,[1],inactive
same,outcome,[2],inactive
CC(C)(C)c1ccccc1,outcome,[1],inactive
same,outcome,[2],inactive
CC(N)=O,outcome,[1],inactive
same,outcome,[2],inactive
same,outcome,[3],inactive
same,outcome,[4],inactive
same,outcome,[5],inactive
same,outcome,[6],inactive
same,outcome,[7],inactive
same,outcome,[8],inactive
same,outcome,[9],inactive
same,outcome,[10],inactive
same,outcome,[11],inactive
same,outcome,[12],inactive
same,outcome,[13],inactive
same,outcome,[14],inactive
same,outcome,[15],inactive
Cc1cc(SC2=C(O)C[C@@](CCc3ccc(N)cc3)(C(C)C)OC2=O)c(C(C)(C)C)cc1CO,outcome,[1],inactive
same,outcome,[2],inactive
same,AC50,[3],20 µM (active)
same,outcome,[4],inactive
same,outcome,[5],inactive
same,outcome,[6],inactive
same,outcome,[7],inactive
same,outcome,[8],inactive
same,outcome,[9],inactive
same,outcome,[10],inactive
same,outcome,[11],inactive
same,outcome,[12],inactive
same,AC50,[13],20 µM (active)
same,outcome,[14],inactive
same,outcome,[15],inactive
O=C1OC(c2ccc(O)cc2)(c2ccc(O)cc2)c2ccccc21,outcome,[1],inactive
same,outcome,[2],inactive
same,outcome,[3],inactive
same,outcome,[4],inactive
same,outcome,[5],inactive
same,outcome,[6],inactive
same,AC50,[7],24.6 µM (active)
same,outcome,[8],inactive
same,outcome,[9],inactive
same,AC50,[10],20 µM (active)
same,outcome,[11],inactive
same,AC50,[12],31 µM (active)
same,outcome,[13],inactive
same,outcome,[14],inactive
same,AC50,[15],28.5 µM (active)
O=Cc1ccccc1C=O,outcome,[1],inactive
same,outcome,[2],inactive
CC(=O)[C@@]1(O)CC[C@H]2[C@@H]3CCC4=CC(=O)CC[C@]4(C)[C@H]3CC[C@@]21C,outcome,[1],inactive
same,outcome,[2],inactive
S=c1[nH]c2ccccc2s1,outcome,[18],inactive
